Consider seven compounds from PubChem BioAssay (Tox21).

“And” between values parts separate entries of the source, which are not always exact repeats. Equal entries are not always repeated. Records with an inconclusive call do not appear. More than one record can exist for a structure, and the calls need not agree. The source made the active and inactive calls. Unless noted, the call rests on the fitted dose curve.

Experiment [1] is described as follows: qHTS assay to identify small molecule antagonists of the sonic hedgehog signaling (Shh) pathway (AID 1259369). Further: nearly all actives have a fitted effect of over 45% in size. Further: potency means the concentration at half of the fitted maximal effect. The gist of the method:
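For antagonist detection, the reporter line received test compounds together with conditioned medium, incubated 24hr at 37 C, 5% CO2, then luminescence was recorded following 30min room-temperature luciferase reagent incubation.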
Background: Quantitative high-throughput screening tests each substance at several concentrations.

The target in experiment [2] is Estrogen receptor beta (Homo sapiens) (UniProt Q92731). Put plainly: qHTS assay to identify small molecule agonists of the estrogen receptor beta (ER-beta) signaling pathway (AID 1259377; active means well fitted activation curve with a large enough effect in the signal ratio in the repeat runs, not every such curve was filed as active; the % refers to the signal ratio). Put shortly:
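Ratiometric beta-lactamase FRET read-out came after 2 h substrate loading at room temperature. It followed 16 h compound treatment at 37C of GripTite HEK293T cells carrying a UAS-bla reporter, plated in 2% charcoal-stripped FBS medium.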

Experiment [3] is described as follows: qHTS assay to identify small molecule agonists of the androgen receptor (AR) signaling pathway in the presence of an antagonist - cell viability counter screen (AID 1259379; active means well fitted curve in the direction sought with a large enough effect in the repeat runs; an effect the other way counts as inactive or inconclusive;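 further: MDA-kb2 human breast cancer cells carrying an MMTV luciferase reporter; series mostly up to about 92 µM; nearly all actives have a fitted effect of over 25% in size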). Put shortly:
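Seed MDA-kb2 at 3,000 cells/well; incubate 5 hr, 37C, 0% CO2. Add nilutamide to 3.0uM final, then pin compounds at 15 concentrations. Incubate 16 hr. Add CellTiter-Fluor at 15 hr, read fluorescence after 1 hr.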

Experiment [4] can be described thus: qHTS assay to identify small molecule antagonists of the estrogen receptor beta (ER-beta) signaling pathway - cell viability counter screen (AID 1259382; active means well fitted curve in the direction sought with a large enough effect in the repeat runs; an effect the other way counts as inactive or inconclusive; further: series mostly up to about 92 µM; nearly all actives have a fitted effect of over 55% in size). Put shortly:
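In this multiplexed counter screen, cells were seeded at 2,000 per well in medium with 2% charcoal-stripped FBS and incubated 6 hr before compound and 1nM final E2 were added. Sixteen hours later, ATP-based luminescence reported viability.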

The target of experiment [5] is Estrogen receptor (Homo sapiens) (UniProt P03372). Put plainly: qHTS assay to identify small molecule agonists of the estrogen receptor alpha (ER-alpha) signaling pathway in the presence of an antagonist (AID 1259383). Further: nearly all actives have a fitted effect of over 15% in size. Further: potency means the concentration at half of the fitted maximal effect. On activation: top concentration of the series differs between compounds. Put shortly: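 Stably transfected VM7Luc4E2 reporter cells, kept 5 days in charcoal-stripped serum, received ICI-182,780 at 10.0nM final before compound addition. Following 22hr incubation at 37C and 5% CO2, luciferase signal was read by luminescence.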
Chain of Estrogen receptor (Homo sapiens) (P03372 whole entry, looked up): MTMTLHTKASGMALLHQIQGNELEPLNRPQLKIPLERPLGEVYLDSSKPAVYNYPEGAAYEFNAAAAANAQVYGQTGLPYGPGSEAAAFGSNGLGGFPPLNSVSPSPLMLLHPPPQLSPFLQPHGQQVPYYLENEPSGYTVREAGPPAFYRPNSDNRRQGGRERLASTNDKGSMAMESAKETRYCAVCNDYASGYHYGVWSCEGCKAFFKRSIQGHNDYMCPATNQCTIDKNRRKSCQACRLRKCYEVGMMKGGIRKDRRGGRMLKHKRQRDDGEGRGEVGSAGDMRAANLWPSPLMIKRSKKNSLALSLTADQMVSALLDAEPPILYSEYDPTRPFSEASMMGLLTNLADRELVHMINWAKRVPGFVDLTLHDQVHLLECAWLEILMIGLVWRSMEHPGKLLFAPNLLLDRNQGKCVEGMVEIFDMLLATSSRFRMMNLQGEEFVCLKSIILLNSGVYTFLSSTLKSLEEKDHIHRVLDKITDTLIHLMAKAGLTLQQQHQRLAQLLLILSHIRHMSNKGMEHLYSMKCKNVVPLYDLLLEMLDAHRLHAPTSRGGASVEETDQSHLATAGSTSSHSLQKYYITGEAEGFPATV

Experiment [6] is described as follows: qHTS assay to identify small molecule agonists or antagonists of the thyroid stimulating hormone receptor (TSHR) signaling pathway - wild type cell line counter screen (AID 1259384). The gist of the method:
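Wild-type Hek293 cells, 800/well, 18 h at 37C, then compound with Ro20-1724 for 30 min RT. cAMP by HTRF (cAMP-d2/anti-cAMP cryptate), 1 h RT, fluorescence read. 15 concentrations, triplicates.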

For experiment [7], the target named is Thyrotropin receptor (Homo sapiens) (UniProt P16473). Put plainly: qHTS assay to identify small molecule antagonists of the thyroid stimulating hormone receptor (TSHR) signaling pathway (AID 1259385). Further: nearly all actives have a fitted effect of over 20% in size. Put shortly: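 TSHR-HEK293 cells (800/well) plated 18 h, then compounds with Ro20-1724 and TSH at 1.5 ng/mL final, 30 min at room temperature. cAMP quantified by HTRF (cAMP-d2/anti-cAMP-cryptate, 1 h); 15 concentrations in triplicate.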
Chain of Thyrotropin receptor (Homo sapiens) (P16473 whole entry, looked up): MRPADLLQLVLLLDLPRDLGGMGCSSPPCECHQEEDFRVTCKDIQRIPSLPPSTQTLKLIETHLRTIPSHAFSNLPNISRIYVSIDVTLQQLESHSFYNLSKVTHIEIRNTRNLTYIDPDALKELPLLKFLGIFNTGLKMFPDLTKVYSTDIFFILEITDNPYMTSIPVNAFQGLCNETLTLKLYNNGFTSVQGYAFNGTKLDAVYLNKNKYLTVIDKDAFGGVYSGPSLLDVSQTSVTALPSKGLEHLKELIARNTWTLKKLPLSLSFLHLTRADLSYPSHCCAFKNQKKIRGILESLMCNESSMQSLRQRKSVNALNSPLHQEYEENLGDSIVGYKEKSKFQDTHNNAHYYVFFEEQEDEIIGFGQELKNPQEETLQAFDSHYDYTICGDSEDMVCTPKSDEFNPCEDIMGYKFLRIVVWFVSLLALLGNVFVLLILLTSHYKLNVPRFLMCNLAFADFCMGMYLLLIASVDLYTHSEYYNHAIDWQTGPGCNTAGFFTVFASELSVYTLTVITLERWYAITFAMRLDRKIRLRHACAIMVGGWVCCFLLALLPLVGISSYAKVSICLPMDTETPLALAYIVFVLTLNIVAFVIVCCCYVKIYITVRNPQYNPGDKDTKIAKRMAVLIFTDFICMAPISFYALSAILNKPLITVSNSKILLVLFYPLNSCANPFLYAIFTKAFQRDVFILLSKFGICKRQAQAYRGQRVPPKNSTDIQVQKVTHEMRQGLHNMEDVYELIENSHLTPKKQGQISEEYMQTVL

The nature of experiment [8]: qHTS assay to identify small molecule agonists of the estrogen receptor alpha (ER-alpha) signaling pathway in the presence of an antagonist - cell viability counter screen (AID 1259386; active means well fitted curve in the direction sought with a large enough effect in the repeat runs; an effect the other way counts as inactive or inconclusive;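 further: cells exposed to compounds for 22 h at 37 °C before the viability read; nearly all actives have a fitted effect of over 30% in size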; further: potency means the concentration at half of the fitted maximal effect). Put shortly: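 Viability counter screen using VM7Luc4E2 (full-length ER-alpha, four ERE-luciferase). The cells were treated with compounds alongside ICI-182,780 10.0nM for 22hr, and live-cell protease fluorescence was quantified with CellTiter-Fluor.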

Experiment [9] deals with Progesterone receptor (Homo sapiens) (UniProt P06401). Put plainly: qHTS assay to identify small molecule agonists of the progesterone receptor (PR) signaling pathway (AID 1346784). Further: nearly all actives have a fitted effect of over 30% in size. The gist of the method: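 Agonist qHTS: compounds pinned onto 3,000 PR-UAS-bla HEK 293T cells per well in charcoal-stripped serum medium, 16hr at 37C, then beta-lactamase activity measured by LiveBLAzer FRET fluorescence after 2 hours at room temperature.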
Chain of Progesterone receptor (Homo sapiens) (P06401 whole entry, looked up): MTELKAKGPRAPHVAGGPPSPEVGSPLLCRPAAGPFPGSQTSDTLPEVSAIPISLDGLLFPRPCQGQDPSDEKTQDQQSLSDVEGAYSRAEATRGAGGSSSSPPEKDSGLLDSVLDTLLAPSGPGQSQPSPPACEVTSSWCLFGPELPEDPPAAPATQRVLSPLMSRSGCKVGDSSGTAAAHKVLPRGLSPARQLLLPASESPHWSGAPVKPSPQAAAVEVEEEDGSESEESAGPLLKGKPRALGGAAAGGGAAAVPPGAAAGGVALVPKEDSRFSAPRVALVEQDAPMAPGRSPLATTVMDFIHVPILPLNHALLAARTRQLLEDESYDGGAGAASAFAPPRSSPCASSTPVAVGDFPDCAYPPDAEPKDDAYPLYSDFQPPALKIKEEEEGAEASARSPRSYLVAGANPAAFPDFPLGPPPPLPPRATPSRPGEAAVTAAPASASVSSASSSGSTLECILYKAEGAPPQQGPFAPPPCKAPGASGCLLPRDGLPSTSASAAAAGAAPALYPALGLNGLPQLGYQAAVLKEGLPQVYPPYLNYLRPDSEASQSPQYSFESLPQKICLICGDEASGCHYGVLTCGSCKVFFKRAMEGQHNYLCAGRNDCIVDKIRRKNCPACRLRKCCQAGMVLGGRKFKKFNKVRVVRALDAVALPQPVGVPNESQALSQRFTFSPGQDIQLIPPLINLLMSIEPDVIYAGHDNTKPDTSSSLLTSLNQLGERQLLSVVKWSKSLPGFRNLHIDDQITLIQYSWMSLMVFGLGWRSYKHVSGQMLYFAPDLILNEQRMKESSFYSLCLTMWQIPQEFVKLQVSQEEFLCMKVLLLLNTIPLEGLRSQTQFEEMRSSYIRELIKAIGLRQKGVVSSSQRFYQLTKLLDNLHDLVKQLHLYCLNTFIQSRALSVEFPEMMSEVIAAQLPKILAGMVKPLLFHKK

Experiment [10] shares this target. Put plainly: qHTS assay to identify small molecule antagonists of the progesterone receptor (PR) signaling pathway (AID 1346795; active means well fitted inhibition curve with a large enough effect in the signal ratio in the repeat runs, not every such curve was filed as active; the % refers to the signal ratio). Put shortly:
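Antagonist mode with agonist R5020 at 1 nM final and 16 hr incubation at 37C. Reporter was beta-lactamase driven by UAS in HEK293T (PR-UAS-bla), 2% charcoal-stripped serum; signal from LiveBLAzer FRET substrate, 2 hr at room temperature.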

The nature of experiment [11]: qHTS assay to identify small molecule antagonists of the progesterone receptor (PR) signaling pathway - cell viability counter screen (AID 1346798; active means well fitted curve in the direction sought with a large enough effect in the repeat runs; an effect the other way counts as inactive or inconclusive; further: series mostly up to about 92 µM; nearly all actives have a fitted effect of over 50% in size). Put shortly:
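Cytotoxicity read as CellTiter-Glo luminescence (30 min, room temperature) in the same wells as the beta-lactamase readout. HEK293T PR-UAS-bla cells in charcoal-stripped 2% FBS received compound and R5020, then 16 h at 37C, 5% CO2.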

The nature of experiment [12]: qHTS assay to identify small molecule agonists of the progesterone receptor (PR) signaling pathway - cell viability counter screen (AID 1346799). Further: nearly all actives have a fitted effect of over 45% in size. Put shortly:
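Cytotoxicity measured by CellTiter-Glo luminescence (30 min, RT) in the same wells as the PR beta-lactamase agonist read. Those HEK293T cells had 16 h compound treatment at 37 C in 2% charcoal-stripped FBS medium.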

A short description of experiment [13]: qHTS assay to identify small molecule antagonists of the TGF-beta/Smad signaling pathway - cell viability counter screen (AID 1346824; active means well fitted curve in the direction sought with a large enough effect in the repeat runs; an effect the other way counts as inactive or inconclusive; further: nearly all actives have a fitted effect of over 50% in size). The gist of the method: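 SBE-bla HEK 293T cells, incubated overnight, then compound plus 0.25 ng/mL TGF-beta1 (stock added) for 5 hr at 37 C. Viability was read in the same wells by CellTiter-Glo luminescence after 30 min at room temperature.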

Experiment [14] can be described thus: qHTS assay to identify small molecule agonists of the TGF-beta/Smad signaling pathway - cell viability counter screen (AID 1346829; active means well fitted curve in the direction sought with a large enough effect in the repeat runs; an effect the other way counts as inactive or inconclusive; further: top concentration of the series differs between compounds; nearly all actives have a fitted effect of over 45% in size). The gist of the method: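 SBE-bla HEK 293T cells plated overnight, compound exposure 5 hr at 37 C. Viability read in the same wells by CellTiter-Glo luminescence after 30 min at room temperature, following the beta-lactamase read.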

The nature of experiment [15]: qHTS assay to identify small molecule agonists of the TGF-beta/Smad signaling pathway (AID 1346859; active means well fitted activation curve with a large enough effect in the signal ratio in the repeat runs, not every such curve was filed as active; the % refers to the signal ratio; further: series mostly up to about 77 µM). Put shortly:
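Fluorescence (ex 405 nm; em 460 and 530 nm) was read 2 h after LiveBLAzer FRET substrate at RT. The preceding compound treatment of overnight-plated SBE-bla HEK293T cells lasted 5 h at 37 C.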

Experiment [16] deals with Thyrotropin-releasing hormone receptor (Homo sapiens) (UniProt P34981). Put plainly: qHTS assay to identify small molecule antagonists of the thyrotropin-releasing hormone receptor (TRHR) signaling pathway (AID 1346877; active means well fitted inhibition curve with a large enough effect in the repeat runs, not every such curve was filed as active; further: series mostly up to about 51 µM). The gist of the method:
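Following an 18 h incubation at 37 °C and a 2 h calcium dye load, TRHR-HEK293 cells were exposed to compound (5 min, room temperature) and challenged with TRH, 1 nM final.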

For experiment [17] the target is unchanged. Put plainly: qHTS assay to identify small molecule agonists of the thyrotropin-releasing hormone receptor (TRHR) signaling pathway (AID 1346891). Further: series mostly up to about 58 µM. Put shortly:
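Agonist-mode intracellular calcium readout: kinetic fluorescence over 3 min at 1 s intervals after compound addition to TRHR-HEK293 cells (18 h seeded, 2 h dye-loaded at 37 C). Fifteen concentrations, triplicates.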

Experiment [18] addresses Estrogen receptor beta (Homo sapiens) (UniProt Q92731). Put plainly: qHTS assay to identify small molecule antagonists of the estrogen receptor beta (ER-beta) signaling pathway (AID 1259378; active means well fitted inhibition curve with a large enough effect in the signal ratio in the repeat runs, not every such curve was filed as active; the % refers to the signal ratio). The gist of the method:
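ER-beta-UAS-bla HEK293T cells in 2% charcoal-stripped FBS medium treated with compound plus 1nM final 17-beta-estradiol for 16 hr at 37C. Beta-lactamase reporter read by FRET substrate fluorescence after 2 hours at room temperature.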

The nature of experiment [19]: qHTS assay to identify small molecule agonists of the estrogen receptor beta (ER-beta) signaling pathway - cell viability counter screen (AID 1259380; active means well fitted curve in the direction sought with a large enough effect in the repeat runs; an effect the other way counts as inactive or inconclusive; further: nearly all actives have a fitted effect of over 30% in size). The gist of the method:
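CellTiter-Glo read, 30 min RT, same wells as bla assay; cells ER-beta-UAS-bla HEK293T; 16 hr compound, 37C; medium 2% charcoal-stripped FBS.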

Experiment [20] deals with Androgen receptor (Homo sapiens) (UniProt P10275). Put plainly: qHTS assay to identify small molecule agonists of the androgen receptor (AR) signaling pathway in the presence of an antagonist (AID 1259381). Further: nearly all actives have a fitted effect of over 15% in size. Put shortly: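 Test compounds at 15 concentrations were incubated for 16hr with MDA-kb2 reporter cells in presence of 3.0uM nilutamide (final). Signal: ONE-Glo luciferase luminescence.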
Chain of Androgen receptor (Homo sapiens) (P10275 whole entry, looked up): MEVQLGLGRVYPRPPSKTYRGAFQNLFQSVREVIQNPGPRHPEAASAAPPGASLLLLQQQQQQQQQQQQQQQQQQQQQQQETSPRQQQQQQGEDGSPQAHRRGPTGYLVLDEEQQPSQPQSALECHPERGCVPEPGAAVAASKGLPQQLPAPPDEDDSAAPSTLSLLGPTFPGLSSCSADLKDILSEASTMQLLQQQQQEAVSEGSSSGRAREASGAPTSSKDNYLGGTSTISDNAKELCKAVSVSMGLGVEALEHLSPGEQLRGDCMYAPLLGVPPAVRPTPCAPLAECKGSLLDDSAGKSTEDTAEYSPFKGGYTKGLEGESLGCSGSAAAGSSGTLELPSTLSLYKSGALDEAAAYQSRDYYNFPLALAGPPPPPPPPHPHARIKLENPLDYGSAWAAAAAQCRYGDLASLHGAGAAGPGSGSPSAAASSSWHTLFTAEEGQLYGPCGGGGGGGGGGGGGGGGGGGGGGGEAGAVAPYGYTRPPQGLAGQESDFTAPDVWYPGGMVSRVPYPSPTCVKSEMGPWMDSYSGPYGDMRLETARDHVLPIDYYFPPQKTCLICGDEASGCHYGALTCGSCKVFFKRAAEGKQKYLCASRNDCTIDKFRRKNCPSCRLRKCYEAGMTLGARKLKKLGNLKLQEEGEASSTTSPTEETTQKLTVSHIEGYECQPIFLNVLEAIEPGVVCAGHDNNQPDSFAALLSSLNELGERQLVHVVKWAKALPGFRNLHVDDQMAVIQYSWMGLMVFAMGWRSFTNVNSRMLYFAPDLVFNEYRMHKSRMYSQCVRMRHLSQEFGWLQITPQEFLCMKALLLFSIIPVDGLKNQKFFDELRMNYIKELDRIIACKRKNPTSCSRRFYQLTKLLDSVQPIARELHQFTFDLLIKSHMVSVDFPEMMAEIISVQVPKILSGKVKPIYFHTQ

Chain of Estrogen receptor beta (Homo sapiens) (Q92731 whole entry, looked up): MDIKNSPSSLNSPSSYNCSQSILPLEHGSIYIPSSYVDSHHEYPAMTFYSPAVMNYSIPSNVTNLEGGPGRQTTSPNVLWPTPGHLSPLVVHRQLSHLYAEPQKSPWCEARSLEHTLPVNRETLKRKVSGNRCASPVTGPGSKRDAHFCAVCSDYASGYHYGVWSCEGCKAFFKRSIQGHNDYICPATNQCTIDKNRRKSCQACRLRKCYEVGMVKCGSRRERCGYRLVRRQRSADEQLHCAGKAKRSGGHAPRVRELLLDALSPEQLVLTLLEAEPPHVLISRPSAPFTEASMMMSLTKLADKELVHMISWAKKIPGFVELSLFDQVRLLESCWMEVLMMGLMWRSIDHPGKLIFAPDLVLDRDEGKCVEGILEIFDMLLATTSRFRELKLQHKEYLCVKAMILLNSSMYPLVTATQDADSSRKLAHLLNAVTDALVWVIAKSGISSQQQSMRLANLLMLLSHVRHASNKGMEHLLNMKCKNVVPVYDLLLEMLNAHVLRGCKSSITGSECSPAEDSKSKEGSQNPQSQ
Chain of Thyrotropin-releasing hormone receptor (Homo sapiens) (P34981 whole entry, looked up): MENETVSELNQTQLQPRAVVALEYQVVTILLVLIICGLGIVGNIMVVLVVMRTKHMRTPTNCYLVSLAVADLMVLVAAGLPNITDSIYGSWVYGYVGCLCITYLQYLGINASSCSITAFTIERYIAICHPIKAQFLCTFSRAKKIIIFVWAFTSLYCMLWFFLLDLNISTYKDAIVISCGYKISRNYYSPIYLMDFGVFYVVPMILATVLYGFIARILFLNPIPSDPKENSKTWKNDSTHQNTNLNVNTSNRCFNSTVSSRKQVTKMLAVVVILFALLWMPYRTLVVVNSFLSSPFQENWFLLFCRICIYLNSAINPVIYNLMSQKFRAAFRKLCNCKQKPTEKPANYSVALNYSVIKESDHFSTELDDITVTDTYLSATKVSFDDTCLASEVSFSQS

On to `CC(CCC(=O)O)(c1ccc(O)cc1)c1ccc(O)cc1`, for which the Potency result in [1], in [2], in experiment [3], in [4], in [5] and in experiment [7] was “inactive” throughout. The Potency entry in [8], in [9], in [10], in experiment [11], in experiment [12] and in [13] was “inactive” throughout. The Potency result in experiment [14], in [16] and in experiment [17] was “inactive” throughout. Besides, the compound was called inactive in experiment [6] and in experiment [15].
With `CCC(C)c1ccccc1O` (stereo unspecified), the Potency entry in [1], in [2], in experiment [18], in experiment [3], in experiment [4] and in experiment [7] was “inactive” throughout. The Potency result in [8], in experiment [9], in experiment [10], in experiment [11], in experiment [13] and in experiment [14] was “inactive” throughout. Besides, the Potency entry in [16] and in experiment [17] was “inactive” throughout. Further, the call in experiment [6] and in [15] was inactive.
Take `c1ccc2c(c1)Oc1ccccc1S2`: the Potency entry in [1], in [2], in experiment [18], in experiment [3], in experiment [4] and in experiment [5] was “inactive” in each case. The Potency result in experiment [7], in experiment [8], in experiment [9], in experiment [10], in experiment [11] and in experiment [12] was “inactive” each time. Further, the Potency entry in experiment [13], in [14], in experiment [16] and in experiment [17] was “inactive” throughout. For the same compound, the result in experiment [6] and in [15] was inactive.
As for `Nc1ccccc1N`, the Potency entry in experiment [1] is “inactive and 30.6 µM (active)”; in experiment [5], “inactive and 27.3 µM (active)”; in [8] it was 49.7 µM (active). Also, the Potency result in experiment [18], in experiment [3], in [19], in experiment [4], in experiment [9] and in [11] was “inactive” in each case. Further, the Potency entry in experiment [12], in experiment [13], in [14], in experiment [16] and in experiment [17] was “inactive” throughout. The compound was called inactive in experiment [6] and in experiment [15].
`CCCCOCCOCCO`: the Potency result in experiment [1], in [2], in [18], in [3], in experiment [4] and in experiment [5] was “inactive” each time. The Potency entry in experiment [7], in experiment [8], in [9], in experiment [10], in experiment [11] and in [12] was “inactive” each time. Besides, the Potency result in [13] and in [14] was “inactive” in each case. Moreover, the outcome in experiment [6] and in experiment [15] was inactive.
On to `c1ccncc1`, for which the Potency result in experiment [1], in [2], in experiment [18], in experiment [3], in experiment [4] and in experiment [5] was “inactive” in each case. For the same compound, the Potency entry in experiment [7], in experiment [8], in experiment [9], in experiment [10], in experiment [11] and in experiment [12] was “inactive” each time. The Potency entry in [13], in [14], in experiment [16] and in experiment [17] was “inactive” in each case. For the same compound, the compound was called inactive in experiment [6] and in [15].
As for `COc1cc([C@@H]2c3cc4c(cc3[C@H](O)[C@H]3COC(=O)[C@H]23)OCO4)cc(OC)c1OC`, in [1], the Potency is 5.4 nM (active) and 16.8 nM (active). For the same compound, the Potency entry in [2], in experiment [18], in experiment [19], in [4], in [7] and in [8] was “inactive” throughout. For the same compound, the Potency result in experiment [9], in experiment [13], in experiment [14], in [16] and in [17] was “inactive” in each case. Besides, the result in experiment [20], in experiment [6] and in experiment [15] was inactive.
